# Hit rate of the full screen: of about 2,300 compounds, about 350 (15%) were called active. No rule for the calls is given here. Not all results are given here. Entries with a potency or affinity are not part of this list.
# Assay: HepG2 cell cytotoxicity, dose response, cytotoxicity control for non-replicating M. tuberculosis project (AID 489018);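 also: HepG2 human liver cells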
# Conditions: series mostly up to 20 µM
row,SMILES,outcome
1,COc1ccc(C2(O)CCN(CCCCOc3ccccc3)CC2)cc1,inactive
2,OCC1(CCOc2ccccc2)CCN(Cc2cc(Cl)ccc2O)CC1,inactive
3,Clc1cccc(OCCN2CCN(CCOc3cccc(Cl)c3)CC2)c1,inactive
4,CC(C)Cn1c(N)c(C(=O)COC(=O)c2cnc(Cl)c(Cl)c2)c(=O)n(C)c1=O,inactive
5,O=C(Oc1cccnc1)c1ccc(Cl)c(Cl)c1,inactive
6,CC(=O)c1ccc(-n2cc(-c3ccc(C(C)(C)C)cc3)[n+]3c2SCCC3)cc1,inactive
7,Cn1c(=O)c(Oc2ccc(F)cc2)c(O)c2ccccc21,inactive
8,O=C(Nc1nccs1)c1ccc(COc2ccc(Cl)cc2)o1,inactive
9,COc1cccc(COC(=O)CCNC(=O)c2ccc(Cl)cc2)c1OC,inactive
10,O=C(Oc1ccccc1)c1ccc(COC(=O)c2cnccn2)cc1,inactive
11,NC1=NC[C@H](Cc2ccccc2)N1CCCCC1CCCCC1,inactive
12,CCCC(=O)N1CCC(Cc2ccccc2)CC1,inactive
13,Cc1ccc(NC(C)C(=O)N/N=C/c2ccc([N+](=O)[O-])s2)cc1 (centres undefined),inactive
14,Cc1ccc(NC(CC(=O)c2ccccc2)C(=O)O)cc1Cl (centres undefined),inactive
15,CC(CN1CCOCC1)OC(=O)c1ccc2c(c1)OCCO2 (centres undefined),inactive
16,COc1ccc(C(=O)CCN2CCCCCC2)cc1,inactive
17,COc1ccc2cc(C(=O)C3CCCN(Cc4ccccn4)C3)ccc2c1 (centres undefined),inactive
18,CCOc1ccc(C(=O)CCN2CCCCCC2)cc1,inactive
19,CC(NC(=O)OCc1ccccc1)c1ccccc1 (centres undefined),inactive
20,CC(CN1CCOCC1)OC(=O)c1ccc(Br)cc1 (centres undefined),inactive
21,CC(C)COc1ccc(C(=O)CCN2CCCCC2)cc1,inactive
22,CC(=O)c1cc2c(ccc3ccccc32)oc1=O,inactive
23,Cc1c([N+](=O)[O-])cnc(Sc2ccccc2)c1[N+](=O)[O-],inactive
24,O=C(C/C=N\OCc1ccc([N+](=O)[O-])cc1)Nc1ccccc1,inactive

row,SMILES,outcome
1,Cc1nnc(N/N=C/c2cccc(OCc3ccc(Cl)c(Cl)c3)c2)n1N,inactive
2,O=C(CN1CCC(NC(=O)c2cccc(F)c2)CC1)Nc1ccc(Br)cc1,inactive
3,COc1cccc(NC(=O)c2cnc(SC)nc2)c1,inactive
4,CCOC(=O)c1c(C)nc2c3ccccc3ccn12,inactive
5,COC(=O)c1ccc(N2CCN(CCNC(=O)Nc3ccc(OC)cc3)CC2)cc1,inactive
6,COC(=O)COc1ccc2c(=O)c(Oc3ccccc3)c(C)oc2c1,inactive
7,O=C(CCSc1ccccc1)N1CCCC1,inactive
8,O=C(CCN1CCCCCC1)c1ccccc1,inactive
9,Cc1ccc2nc(NC(=O)c3ccccn3)sc2c1,inactive
10,Cc1cnc(NC(=O)c2ccccn2)s1,inactive
11,O=C(Nc1nc(-c2cc(F)ccc2F)cs1)c1ccccn1,inactive
12,O=C(Nc1nccs1)c1ccccn1,inactive
13,CC1=C(/C=C/C(C)=N\NC(=O)c2ccncc2)C(C)(C)CCC1,inactive
14,O=C(COC(=O)COc1ccc(Nc2ccccc2)cc1)NCc1ccco1,inactive
15,O=C(COc1ccccc1)Nc1nnc(-c2ccc(Cl)cc2)o1,inactive
16,CC(C)Cc1cc(C(=O)Nc2ccc(F)cc2F)no1,inactive
17,O=C(Nc1c(F)cc(F)cc1Br)c1cc(-c2ccccc2)on1,inactive
18,O=C(N/N=C\c1ccc([N+](=O)[O-])s1)C1COc2ccccc2O1 (centres undefined),inactive
19,CCn1ccc(C(=O)Nc2cccc(Cl)c2)n1,inactive
20,O=C(CCSc1nnc(-c2ccncc2)o1)Nc1cccc(Cl)c1,inactive
21,Cc1noc2ncnc(Sc3ccc(Br)cc3)c12,inactive
22,O=c1cc(-c2ccccc2Cl)oc2c([N+](=O)[O-])c(O)cc(O)c12,inactive
23,O=C1C=C(Nc2ccc(F)cc2)c2ccccc2C1=O,inactive
24,CCOC(=O)c1ccc(NC2=CC(=O)C(=O)c3ccccc32)cc1,inactive

row,SMILES,outcome
1,CCN(CC)S(=O)(=O)c1ccc(C(=O)OCn2nnc3ccccc3c2=O)cc1,inactive
2,O=c1cc(-c2ccccc2Cl)oc2ccc([N+](=O)[O-])c(O)c12,inactive
3,CCC/C(=N\NC(=O)c1ccco1)c1ccc(Cl)s1,inactive
4,CCCc1cc(C(=O)Nc2ccccc2SC)no1,inactive
5,Cc1cc(C)n(CC(=O)N/N=C/c2ccc([N+](=O)[O-])s2)n1,inactive
6,Cc1cc(C(=O)N/N=C/c2ccc([N+](=O)[O-])s2)n[nH]1,inactive
7,O=c1oc(/C=C/c2ccc([N+](=O)[O-])s2)nc2ccccc12,inactive
8,Cc1ccc(C(=O)N/N=C\c2ccc([N+](=O)[O-])s2)cn1,inactive
9,CCOC(=O)c1cc(-c2csc(COc3ccccc3)n2)on1,inactive
10,O=C(N/N=C\C=C\c1ccco1)c1cncc(Br)c1,inactive
11,Cc1cc(C)n2nc(S(=O)(=O)Nc3c(Cl)cccc3Cl)nc2n1,inactive
12,CS(=O)(=O)Nc1cccc2cccnc12,inactive
13,O=C(OCc1nnc(-c2ccccc2)o1)c1cc([N+](=O)[O-])ccc1Cl,inactive
14,O=c1c2cc(Cl)ccc2nc(-c2ccccc2Cl)n1O,inactive
15,CCOC(=O)c1ccc(COC(=O)c2ccc(-c3nnc(-c4ccccc4)o3)cc2)o1,inactive
16,Cc1cc(OCCCCn2ccnc2)cc(C)c1Cl,inactive
17,O=C(c1ccc([N+](=O)[O-])cc1[N+](=O)[O-])N1CCc2ccccc21,inactive
18,Cc1ccc(S(=O)(=O)CCC(=O)Nc2nc(-c3ccncc3)cs2)cc1,inactive
19,CC(/C=C/c1ccccc1F)=N\NC(=O)c1ccccc1,inactive
20,O=S1(=O)C=C(Sc2nc3cc(Cl)ccc3o2)c2ccccc21,inactive
21,O=C1c2ccccc2CC1Sc1nnc(-c2ccncc2)o1 (centres undefined),inactive
22,O=C(O)c1[nH]c(=O)[nH]c(=O)c1F,inactive
23,CC1=NN(c2ccccc2)C(=O)C1C(=O)c1ccccc1 (centres undefined),inactive
24,Nc1nc2ccccc2n1C(=O)c1ccc(F)cc1,inactive

row,SMILES,outcome
1,C=CCc1ccc(OCC(O)CN2CCN(Cc3ccc(Cl)cc3)CC2)c(OC)c1 (centres undefined),inactive
2,CCC(=O)Nc1nc2ccccc2n1Cc1ccccc1,inactive
3,OC(COc1ccccc1Cl)CN1CCN(CC(O)COc2ccccc2Cl)CC1 (centres undefined),inactive
4,O=C(COc1ccccc1)NCCSCc1ccc(Cl)cc1,inactive
5,O=C(Nc1ncc([N+](=O)[O-])s1)c1ccc2c(c1)OCO2,inactive
6,O=C(OCc1ccc(Cl)c(Cl)c1)c1ccccn1,inactive
7,O=C(Nc1sc2c(c1C(=O)O)CCCC2)c1ccc(F)cc1,inactive
8,COc1cc2c(cc1OC)CN(C(=O)c1ccc([N+](=O)[O-])o1)CC2,inactive
9,COc1ccccc1NC(=O)c1ccc([N+](=O)[O-])o1,inactive
10,O=C(c1ccc([N+](=O)[O-])o1)N1CCc2ccccc2C1,inactive
11,O=C(Nc1sc2c(c1C(=O)O)CCCCC2)c1ccccc1F,inactive
12,CCOC(=O)COc1ccc2c3c(c(=O)oc2c1C)CCC3,inactive
13,O=C(COC(=O)c1ccc(Cl)s1)c1ccc[nH]1,inactive
14,COc1ccccc1OCCNC(=O)c1cc([N+](=O)[O-])cc([N+](=O)[O-])c1,inactive
15,O=C(OCC(=O)N1CCN(c2ccccc2)CC1)c1ccc2ccccc2n1,inactive
16,O=C(OCC(=O)c1c[nH]c2ccccc12)c1ccc([N+](=O)[O-])s1,inactive
17,CCCCCC/C(=N/O)c1ccccn1,inactive
18,Cc1cccc2cc(C#N)c(NCCCn3ccnc3)nc12,inactive
19,c1ccc(-c2nc(NCCCn3ccnc3)c3ccccc3n2)cc1,inactive
20,CC(C)OC(=O)c1cc(C(=O)c2cc(Cl)ccc2O)coc1=N,inactive
21,O=C1NN(c2ccccc2)C(=O)/C1=C/c1ccc(Sc2ccc(Cl)cc2)o1,inactive
22,COC(=O)COc1ccc2c(-c3cccc([N+](=O)[O-])c3)cc(=O)oc2c1,inactive
23,Cc1cc(NC(=O)c2cc([N+](=O)[O-])cc([N+](=O)[O-])c2)no1,inactive
24,NC(=O)N/N=C\c1cc(Br)ccc1O,inactive

row,SMILES,outcome
1,C/C(=N\NC(=O)CCc1ccccc1)C1C(=O)c2ccccc2C1=O,inactive
2,Cc1cc(C(=O)N/N=C/c2cccc(Cl)c2Cl)no1,inactive
3,O=C(CCc1ccccc1)NC1C2CC3CC(C2)CC1C3 (centres undefined),inactive
4,CN1CC(=O)NC1=NC(=O)C12CC3CC(CC(C3)C1)C2,inactive
5,O=C(NNC(=O)c1cnccn1)c1ccc(Cl)c(Cl)c1,inactive
6,Cn1cnc([N+](=O)[O-])c1Sc1ccc(Br)cc1,inactive
7,CCc1ccc(N2CCN(CCNC(=O)Nc3ccc(OC)cc3)CC2)cc1,inactive
8,O=c1c2c([N+](=O)[O-])cc([N+](=O)[O-])cc2nc2ccccn12,inactive
9,O=C(OCc1cccc([N+](=O)[O-])c1)c1ccc2ccccc2n1,inactive
10,CCOC(=O)C(=O)NC12CC3CC(CC(C3)C1)C2,inactive
11,O=C(CCCOc1ccccc1)OCn1nnc2ccccc2c1=O,inactive
12,CCOc1ccc2ccccc2c1/C=N/NC(=O)c1ccncc1,inactive
13,COc1ccc(NC(=O)Nc2ccc(O)c3ccccc23)cc1,inactive
14,CCS(=O)(=O)c1ncc(Cl)c(C(=O)Nc2ccc(S(=O)(=O)N(C)c3ccccc3)cc2)n1,inactive
15,CCOC(=O)c1c(NC(=O)COC(=O)c2ccccn2)sc2c1CCC2,inactive
16,Clc1ccc(OCCOCCN2CCc3ccccc3C2)c(Cl)c1,inactive
17,CC(C)OC(=O)C(C)Oc1ccc(C(=O)NCCc2ccccc2)cc1 (centres undefined),inactive
18,CC1(C)OC(c2ccccc2)=C/C(=C\C=N\NC(=O)c2ccncc2)O1,inactive
19,Cc1ccc2nc(N(CCCN(C)C)C(=O)c3ccc4c(c3)CCCC4)sc2c1,inactive
20,CN(C)CCC(=O)N1c2ccccc2Sc2ccc(Cl)cc21,inactive
21,CCc1ccc(OCC(=O)NNC(=O)c2cnccn2)c(Br)c1,inactive
22,O=C(N/N=C\c1ccc(Cl)s1)C1COc2ccccc2O1 (centres undefined),inactive
23,Clc1ccc(N=c2ssnc2Cl)nc1,inactive
